Screens as filed in PubChem BioAssay.
In the library only some 2.9% were active in any assay of this set; here they are far more common.
TSHR antag: blocks TSH signaling through the human TSH receptor. TSHR-expressing cells, TSH-stimulated cAMP HTRF, 2 h; hits give low values. 330,000 compounds, 0.2% hits. P16473. activity change, negative = inhibition, % at 11.5 µM;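 active = activity change below a set negative limit, meaning inhibition stronger than a set level, cut at about -70% in these data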; also: % is scaled to controls: 0 for no effect and ±100 for the full control effect
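Freshly harvested TSHR cells receive pin-tooled compound, then EC80 TSH at 4nM final. After 2 hours at 37 deg C, antibody in lysis buffer and cAMP-d2 are added; 30 minutes at ambient temperature precede the HTRF read.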
B2AR arrestin: recruits beta-arrestin to the human beta2-adrenergic receptor; P07550; beta-arrestin recruitment to beta2AR, cell-based reporter; Potency, µM (top dose mostly 46.1 µM), for inactives: at the highest dose activation, most hits filed as activators; 330,000 compounds, 0.02% hits; active = well fitted activation curve with a large enough effect;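 also: potency is read from the fitted curve at half-maximal effect; 0% = DMSO controls and full agonism = EC100 isoproterenol or metaproterenol; nearly all actives have a fitted effect of over 65% in size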
D3 ag: agonists of human D3 dopamine receptor | P35462 | D3R DiscoveRx beta-arrestin cells, luminescence, 90 min | max activation, % | 410,000 compounds, 0.58% hits | AID 652048; in the data active = max activation above about 30%; also: 0% is about no effect
Target sequence (P35462 whole entry, looked up): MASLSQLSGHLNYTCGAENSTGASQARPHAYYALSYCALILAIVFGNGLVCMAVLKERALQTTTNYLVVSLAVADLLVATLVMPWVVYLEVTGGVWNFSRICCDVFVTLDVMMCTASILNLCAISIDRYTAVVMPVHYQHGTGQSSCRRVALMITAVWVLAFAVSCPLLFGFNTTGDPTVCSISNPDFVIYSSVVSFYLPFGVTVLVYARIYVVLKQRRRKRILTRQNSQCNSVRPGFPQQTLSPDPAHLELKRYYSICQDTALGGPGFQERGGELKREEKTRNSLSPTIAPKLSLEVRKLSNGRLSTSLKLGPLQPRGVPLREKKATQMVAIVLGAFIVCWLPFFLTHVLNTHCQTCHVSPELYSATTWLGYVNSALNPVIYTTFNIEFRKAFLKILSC
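Agonist mode: compounds and dopamine controls were applied to plated cells for 90 min at 37 degrees C after an overnight attachment at 1500 cells/well. Luminescent read-out followed 30 - 60 minutes at room temperature with DiscoveRx detection reagent.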
D3 antag: D3 dopamine receptor (human) antagonism | D3R cells, DiscoveRx beta-arrestin luminescence, antagonist mode; hits give low values | max response, negative = inhibition, % | 360,000 compounds, 2.5% hits | AID 652054; in the data active = max response below about -50%; also: % is scaled to controls: 0 for no effect and ±100 for the full control effect
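Cells expressing the human receptor were seeded at 1500 cells/well, incubated overnight at 37 degrees C in 5% CO2, then exposed to library compounds with dopamine controls for 90 minutes at 37 degrees C before luminescent detection.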
* marks the source's active call; other numbers are inactive results; · = no result given.

SMILES	TSHR antag	B2AR arrestin	D3 ag	D3 antag
COc1ccccc1N1CCN(C(=O)CCC(=O)N2CCN(c3ccccc3OC)CC2)CC1	15	-1%	-4	-25
COc1cc2c(cc1OC)CN(C(=O)C(C)(C)C)CC2	8	0%	-1	14
COc1ccc(/C(C)=N/Nc2nc(C)cc(-c3ccccc3)n2)cc1	·	·	48*	9
COc1ccc(C(=O)OCC(=O)N2CCN(C(=O)c3ccco3)CC2)c(OC)c1OC	·	·	7	12
OCC1(CCOc2ccccc2)CCN(Cc2ccc3cccc(F)c3n2)CC1	-34	-1%	-14	-87*
CCOc1ccc(CCNC(=O)c2ccc3c(c2)c(C)c(C)n3C)cc1	·	·	6	·
O=C(NC(=O)N1CCN(c2cccc(Cl)c2)CC1)c1ccccc1	21	0%	-25	-72*
Cc1ccc(C(C)C)c(OCC(=O)N2CCC(c3nc4ccccc4o3)CC2)c1	·	·	-2	·
O=C(Cn1c(C(=O)N2CCN(C3CCCC3)CC2)cc2sccc21)c1ccccc1	-8	-2%	-37	-78*
COc1ccc(-c2nc(SCC(=O)NCCCc3ccccc3)n[nH]2)cc1	·	·	-2	·
Cc1cc(=O)oc2cc(OCC(=O)N3c4ccccc4CC3C)ccc12 (centres undefined)	-4	0%	-2	7
Cc1oc(=O)c(NC(=O)c2ccc(Cl)cc2)cc1C(=O)c1ccccc1	29	9%	-8	-80*
CC(=O)Nc1ccc(-n2cc3c(c2-c2ccc(C)cc2)c(=O)n(C)c(=O)n3C)cc1	·	·	0	·
CC(=O)Nc1nc(NC(=O)/C=C/c2ccccc2)n(-c2ccccc2)n1	0	-2%	-11	-72*
COc1ccc(-c2cc(C(F)(F)F)nc(N3CCOCC3)n2)cc1OC	-6	0%	2	5
Cn1c(N)c(C(=O)COC(=O)c2cc(C(F)(F)F)nc3ccccc23)c(=O)n(C)c1=O	-11	0%	·	·
COc1ccc(CCNC2=C(Cl)C(=O)N(CCc3ccc(OC)c(OC)c3)C2=O)cc1OC	-74*	1%	11	79
O=C(NCc1ccccc1)c1sc(=S)n2c1[nH]c(=O)c1ccccc12	-79*	0%	5	29
Oc1ccc(-c2nc(-c3ccccc3)c(-c3ccc(Br)cc3)[nH]2)cc1	·	·	-26	·
COc1cccc(-c2cc(C(=O)NCC3CCCO3)c3cc(C)cc(C)c3n2)c1 (centres undefined)	-7	0%	66*	34
COc1ccc(OCC(=O)NNC(=S)NC(=O)C2CCCCC2)cc1	2	0%	·	·
CCOc1ccc(CCNC(=O)c2sc3ncccc3c2-n2cccc2)cc1OCC	·	·	9	·
CN(c1ccccc1)S(=O)(=O)c1ccc(NC(=O)c2nc(S(C)(=O)=O)ncc2Cl)cc1	-95*	0%	-22	-108*
Oc1ccc(C=NCC2COc3ccccc3O2)cc1 (centres undefined)	-4	-1%	-32	-24
CCCCn1cc(S(=O)(=O)c2cc(C)ccc2C)c(=O)c2cc(F)c(F)cc21	·	·	1	·
SMILES	TSHR antag	B2AR arrestin	D3 ag	D3 antag
CCOC(=O)c1cccc(NS(=O)(=O)c2ccc(-c3coc(C)n3)cc2)c1	·	·	2	·
O=C(c1ccc(CN2CCc3ccccc3C2)cc1)N1CCN(c2ccc(F)cc2)CC1	·	·	-9	-65*
O=C(N/N=C/c1cccs1)c1cc(-c2ccncc2)nc2ccccc12	12	0%	-19	-24
O=C(CCN1CCN(c2ccccc2)CC1)N/N=C/c1ccccc1OC(F)F	6	0%	-21	-70*
Cc1nc(-c2ccc(Cl)cc2)sc1CCNC(=O)c1ccco1	·	·	-24	·
Cc1snc(S(=O)(=O)/C(C#N)=N/Nc2ccc(C(F)(F)F)cc2)c1C#N	-21	0%	-2	-91*
O=S(=O)(c1ccc(OCC(O)CN2CCCC2)cc1)N1CCOCC1 (centres undefined)	-3	0%	3	3
CCc1ccc(N2CC(C(=O)N/N=C/c3cc([N+](=O)[O-])ccc3O)CC2=O)cc1 (centres undefined)	-8	0%	-13	-63*
COc1ccc(C(c2nnnn2-c2ccc3c(c2)OCCO3)N2CCN(C/C=C/c3ccccc3)CC2)cc1 (centres undefined)	·	·	-18	-76*
CCC(Sc1nnc(-c2ccc(F)cc2)c(-c2ccc(F)cc2)n1)C(=O)NC1CCCC1 (centres undefined)	·	·	4	·
